Common to all, as to experiment: DAPPL (digital affinity profiling via proximity ligation, sequencing); 10 mM Tris-HCl pH 7.5, 50 mM NaCl, 1 mM DTT, 4% glycerol, room temperature, 30 min; GST-TFs on glutathione beads, 16-mer random dsDNA library, 0.1% formaldehyde crosslink after washing; high values mean tight binding
Experiment [1] deals with HSF1 (Homo sapiens, UniProt Q00613 1-529). To be noted: protein: recombinant; tags: N-terminal GST; chain copies: 3; dsDNA, one strand shown. An outline of the steps:
(§1)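 Human transcription factors carrying a GST fusion were produced in yeast, bound to glutathione beads, tagged with DNA barcodes and pooled together with a tag-only sample. Each pool was held with 200 nmole of a random double-stranded 16-mer DNA library in Tris/NaCl/DTT/glycerol buffer for 30 min at room temperature, then washed, crosslinked in 0.1% formaldehyde, proximity-ligated with BsaI/T4 ligase (1 h, 37 °C), PCR-amplified and sequenced on an Illumina NextSeq500. Binding signal is the read frequency of each hexamer for a given factor divided by its frequency in the tag-only sample.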

The target of experiment [2] is T1, ELK1 (Homo sapiens, UniProt P19419 1-428).
T1 sequence: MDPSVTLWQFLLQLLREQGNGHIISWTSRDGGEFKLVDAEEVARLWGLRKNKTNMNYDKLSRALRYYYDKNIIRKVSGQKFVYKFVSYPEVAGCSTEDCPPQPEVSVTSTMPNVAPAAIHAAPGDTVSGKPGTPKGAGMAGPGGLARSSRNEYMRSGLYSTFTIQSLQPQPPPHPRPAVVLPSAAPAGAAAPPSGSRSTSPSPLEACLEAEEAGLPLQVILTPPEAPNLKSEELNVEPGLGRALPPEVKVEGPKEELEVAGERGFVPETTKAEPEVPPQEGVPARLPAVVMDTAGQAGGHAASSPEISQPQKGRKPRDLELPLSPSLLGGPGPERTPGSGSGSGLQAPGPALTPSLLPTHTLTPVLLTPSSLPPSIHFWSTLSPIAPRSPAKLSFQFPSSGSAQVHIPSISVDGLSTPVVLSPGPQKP
To be noted: protein: recombinant; tags: N-terminal GST; dsDNA, one strand shown. An outline of the steps:
as §1

Experiment [3] has as its target T2, ERG (Homo sapiens, UniProt P11308 1-479).
T2 sequence: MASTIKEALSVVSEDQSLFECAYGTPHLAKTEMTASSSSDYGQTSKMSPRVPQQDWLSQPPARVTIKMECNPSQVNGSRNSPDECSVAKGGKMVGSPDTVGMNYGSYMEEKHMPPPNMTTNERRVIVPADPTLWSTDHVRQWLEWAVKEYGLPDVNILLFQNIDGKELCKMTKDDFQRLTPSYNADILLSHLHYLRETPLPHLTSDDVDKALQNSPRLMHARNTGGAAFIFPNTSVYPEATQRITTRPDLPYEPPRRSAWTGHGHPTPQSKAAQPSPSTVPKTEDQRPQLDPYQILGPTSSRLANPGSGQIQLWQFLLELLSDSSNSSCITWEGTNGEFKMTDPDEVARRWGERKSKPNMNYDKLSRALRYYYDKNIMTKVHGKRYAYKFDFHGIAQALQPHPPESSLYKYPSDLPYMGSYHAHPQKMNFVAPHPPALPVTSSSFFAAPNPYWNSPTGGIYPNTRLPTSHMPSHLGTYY
Particulars: protein: recombinant; tags: N-terminal GST; dsDNA, one strand shown. A digest of the protocol: as §1

For experiment [4], the target named is ELF1 (Homo sapiens, UniProt P32519 1-619). Particulars: protein: recombinant; tags: N-terminal GST; dsDNA, one strand shown. An outline of the steps:
as §1

Experiment [5] has as its target T3, EHF (Homo sapiens, UniProt Q9NZC4 1-300).
T3 sequence: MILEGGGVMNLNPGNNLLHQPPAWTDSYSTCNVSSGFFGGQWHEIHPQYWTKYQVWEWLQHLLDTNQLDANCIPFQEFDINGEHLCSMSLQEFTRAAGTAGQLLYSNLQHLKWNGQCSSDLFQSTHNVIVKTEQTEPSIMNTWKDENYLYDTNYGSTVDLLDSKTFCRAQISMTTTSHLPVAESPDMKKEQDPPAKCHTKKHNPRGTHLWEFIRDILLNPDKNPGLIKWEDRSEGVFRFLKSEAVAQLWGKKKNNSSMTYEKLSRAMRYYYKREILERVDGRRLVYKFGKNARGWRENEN
Particulars: protein: recombinant; tags: N-terminal GST; dsDNA, one strand shown. An outline of the steps:
as §1

Experiment [6] has as its target SPI1 (Homo sapiens, UniProt P17947 1-270). To be noted: protein: recombinant; tags: N-terminal GST; dsDNA, one strand shown. A digest of the protocol: as §1
The target of experiment [7] is SPIB (Homo sapiens, UniProt Q01892 1-262). To be noted: protein: recombinant; tags: N-terminal GST; dsDNA, one strand shown. A digest of the protocol: as §1
Experiment [8] concerns the target T4, ELK3 (Homo sapiens, UniProt P41970 1-407).
T4 sequence: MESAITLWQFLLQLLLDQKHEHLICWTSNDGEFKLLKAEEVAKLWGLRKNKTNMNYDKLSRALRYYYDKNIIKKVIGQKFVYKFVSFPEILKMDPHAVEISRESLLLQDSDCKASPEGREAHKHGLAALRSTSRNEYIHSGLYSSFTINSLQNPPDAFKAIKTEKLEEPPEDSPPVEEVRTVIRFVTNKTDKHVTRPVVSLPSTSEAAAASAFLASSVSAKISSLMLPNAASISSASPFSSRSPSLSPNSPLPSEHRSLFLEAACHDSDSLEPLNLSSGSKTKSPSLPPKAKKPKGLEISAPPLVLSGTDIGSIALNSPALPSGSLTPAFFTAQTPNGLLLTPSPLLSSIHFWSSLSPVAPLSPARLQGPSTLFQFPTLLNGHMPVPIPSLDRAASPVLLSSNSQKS
To be noted: protein: recombinant; tags: N-terminal GST; dsDNA, one strand shown. A digest of the protocol:
as §1

For experiment [9], the target named is T5, SPIC (Homo sapiens, UniProt Q8N5J4 1-248).
T5 sequence: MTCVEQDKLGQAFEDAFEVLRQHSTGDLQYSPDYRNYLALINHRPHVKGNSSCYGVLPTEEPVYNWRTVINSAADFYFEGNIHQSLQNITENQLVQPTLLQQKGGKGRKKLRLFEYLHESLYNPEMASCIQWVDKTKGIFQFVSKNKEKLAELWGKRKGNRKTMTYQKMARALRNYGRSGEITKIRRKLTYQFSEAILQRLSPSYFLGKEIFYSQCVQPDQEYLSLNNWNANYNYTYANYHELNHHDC
To be noted: protein: recombinant; tags: N-terminal GST; dsDNA, one strand shown. A digest of the protocol:
as §1

The target in experiment [10] is T6, ELK4 (Homo sapiens, UniProt P28324-2 1-405).
T6 sequence: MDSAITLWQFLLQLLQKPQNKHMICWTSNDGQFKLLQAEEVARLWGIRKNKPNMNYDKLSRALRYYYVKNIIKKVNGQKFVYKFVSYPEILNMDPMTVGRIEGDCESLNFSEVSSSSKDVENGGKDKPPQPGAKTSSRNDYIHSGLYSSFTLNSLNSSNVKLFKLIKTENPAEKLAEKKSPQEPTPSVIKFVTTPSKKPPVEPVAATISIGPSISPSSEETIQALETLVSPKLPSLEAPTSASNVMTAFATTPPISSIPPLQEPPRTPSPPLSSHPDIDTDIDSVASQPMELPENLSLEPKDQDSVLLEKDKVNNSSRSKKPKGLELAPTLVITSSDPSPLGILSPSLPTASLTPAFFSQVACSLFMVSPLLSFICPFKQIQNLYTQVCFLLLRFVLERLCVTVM
Particulars: protein: recombinant; tags: N-terminal GST; dsDNA, one strand shown. A digest of the protocol:
as §1

The target in experiment [11] is T7, ETV2 (Homo sapiens, UniProt O00321 1-342).
T7 sequence: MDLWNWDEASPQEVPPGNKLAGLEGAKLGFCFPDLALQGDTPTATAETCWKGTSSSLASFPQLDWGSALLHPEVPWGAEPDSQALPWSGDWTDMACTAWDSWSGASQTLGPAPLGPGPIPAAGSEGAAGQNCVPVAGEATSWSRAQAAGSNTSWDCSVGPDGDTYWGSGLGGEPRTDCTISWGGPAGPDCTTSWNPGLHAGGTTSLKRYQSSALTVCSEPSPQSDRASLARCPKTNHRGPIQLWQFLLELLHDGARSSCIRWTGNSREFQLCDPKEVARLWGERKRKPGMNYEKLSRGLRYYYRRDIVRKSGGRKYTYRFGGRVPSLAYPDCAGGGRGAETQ
To be noted: protein: recombinant; tags: N-terminal GST; dsDNA, one strand shown. A digest of the protocol: as §1

The target in experiment [12] is T8, ELF3 (Homo sapiens, UniProt P78545 1-371).
T8 sequence: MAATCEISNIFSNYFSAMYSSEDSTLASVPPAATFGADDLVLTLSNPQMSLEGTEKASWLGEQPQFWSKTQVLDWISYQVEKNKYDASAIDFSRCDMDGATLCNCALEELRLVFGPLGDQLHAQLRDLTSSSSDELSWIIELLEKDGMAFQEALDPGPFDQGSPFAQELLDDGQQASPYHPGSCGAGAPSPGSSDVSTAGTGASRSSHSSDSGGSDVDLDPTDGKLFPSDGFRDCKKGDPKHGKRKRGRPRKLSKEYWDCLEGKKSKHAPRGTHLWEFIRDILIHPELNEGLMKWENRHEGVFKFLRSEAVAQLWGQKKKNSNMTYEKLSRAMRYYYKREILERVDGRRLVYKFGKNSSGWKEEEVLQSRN
Particulars: protein: recombinant; tags: N-terminal GST; dsDNA, one strand shown. An outline of the steps: as §1

Experiment [13] concerns the target ETV1 (Homo sapiens, UniProt P50549 1-477). Particulars: protein: recombinant; tags: N-terminal GST; dsDNA, one strand shown. An outline of the steps: as §1
For experiment [14], the target named is T9, ERF (Homo sapiens, UniProt P50548 1-548).
T9 sequence: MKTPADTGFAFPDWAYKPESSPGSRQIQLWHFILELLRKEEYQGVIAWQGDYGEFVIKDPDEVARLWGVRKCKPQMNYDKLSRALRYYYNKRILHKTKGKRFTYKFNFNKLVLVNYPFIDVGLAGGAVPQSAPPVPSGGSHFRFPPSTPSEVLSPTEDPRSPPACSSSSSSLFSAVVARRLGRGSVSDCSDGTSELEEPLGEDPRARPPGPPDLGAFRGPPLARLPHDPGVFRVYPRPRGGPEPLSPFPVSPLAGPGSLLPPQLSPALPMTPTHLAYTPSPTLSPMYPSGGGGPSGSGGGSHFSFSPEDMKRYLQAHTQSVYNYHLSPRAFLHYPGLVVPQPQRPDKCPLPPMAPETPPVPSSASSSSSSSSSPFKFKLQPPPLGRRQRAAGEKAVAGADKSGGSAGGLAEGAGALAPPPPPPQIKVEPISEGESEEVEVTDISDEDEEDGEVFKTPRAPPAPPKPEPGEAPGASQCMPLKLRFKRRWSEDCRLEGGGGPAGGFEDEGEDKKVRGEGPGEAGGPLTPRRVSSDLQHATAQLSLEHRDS
Particulars: protein: recombinant; tags: N-terminal GST; dsDNA, one strand shown. An outline of the steps: as §1

In experiment [15] the target is T10, ETS2 (Homo sapiens, UniProt P15036 1-469).
T10 sequence: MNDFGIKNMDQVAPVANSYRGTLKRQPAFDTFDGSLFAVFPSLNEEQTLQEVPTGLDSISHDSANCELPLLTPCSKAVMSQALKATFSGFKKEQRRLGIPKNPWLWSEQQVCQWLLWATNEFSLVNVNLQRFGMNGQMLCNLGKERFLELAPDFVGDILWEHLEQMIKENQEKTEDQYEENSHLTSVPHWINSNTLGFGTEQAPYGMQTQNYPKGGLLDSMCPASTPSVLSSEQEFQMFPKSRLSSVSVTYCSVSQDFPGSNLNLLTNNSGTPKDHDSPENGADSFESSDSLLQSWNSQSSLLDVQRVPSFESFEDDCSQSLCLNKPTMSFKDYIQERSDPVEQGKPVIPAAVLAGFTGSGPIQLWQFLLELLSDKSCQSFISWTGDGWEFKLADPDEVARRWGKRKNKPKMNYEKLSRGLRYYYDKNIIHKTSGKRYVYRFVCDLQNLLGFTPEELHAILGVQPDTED
Particulars: protein: recombinant; tags: N-terminal GST; dsDNA, one strand shown. An outline of the steps: as §1

HSF1, sequence (Q00613 whole entry, the tested form may be a part): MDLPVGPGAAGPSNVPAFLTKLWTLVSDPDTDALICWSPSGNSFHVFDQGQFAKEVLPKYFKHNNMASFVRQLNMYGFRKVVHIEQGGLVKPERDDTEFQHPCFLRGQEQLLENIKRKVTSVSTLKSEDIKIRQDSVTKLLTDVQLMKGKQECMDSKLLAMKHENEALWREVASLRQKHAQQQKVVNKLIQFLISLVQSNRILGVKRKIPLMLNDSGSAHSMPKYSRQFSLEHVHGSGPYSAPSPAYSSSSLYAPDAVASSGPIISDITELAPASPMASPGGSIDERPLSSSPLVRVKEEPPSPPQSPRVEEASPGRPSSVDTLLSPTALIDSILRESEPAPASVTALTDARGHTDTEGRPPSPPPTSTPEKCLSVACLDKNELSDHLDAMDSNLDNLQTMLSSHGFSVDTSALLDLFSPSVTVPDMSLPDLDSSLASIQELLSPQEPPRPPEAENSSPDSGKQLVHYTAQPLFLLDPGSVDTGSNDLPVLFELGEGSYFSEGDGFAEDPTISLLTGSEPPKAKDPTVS
ETV1, sequence (P50549 whole entry): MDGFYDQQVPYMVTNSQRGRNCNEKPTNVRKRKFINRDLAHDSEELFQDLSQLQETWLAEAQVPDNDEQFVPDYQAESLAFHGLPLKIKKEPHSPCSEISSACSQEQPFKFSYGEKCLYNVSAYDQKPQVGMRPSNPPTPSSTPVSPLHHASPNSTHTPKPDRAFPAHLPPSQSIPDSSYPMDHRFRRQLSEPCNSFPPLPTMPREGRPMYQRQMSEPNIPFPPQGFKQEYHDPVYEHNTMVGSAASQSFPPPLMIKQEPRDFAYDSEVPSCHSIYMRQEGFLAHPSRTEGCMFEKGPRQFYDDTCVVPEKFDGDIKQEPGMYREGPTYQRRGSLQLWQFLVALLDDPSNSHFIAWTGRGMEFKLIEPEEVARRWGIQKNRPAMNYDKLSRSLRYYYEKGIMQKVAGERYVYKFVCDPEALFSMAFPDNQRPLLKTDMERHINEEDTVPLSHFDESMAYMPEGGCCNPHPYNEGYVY
SPIB, sequence (Q01892 whole entry): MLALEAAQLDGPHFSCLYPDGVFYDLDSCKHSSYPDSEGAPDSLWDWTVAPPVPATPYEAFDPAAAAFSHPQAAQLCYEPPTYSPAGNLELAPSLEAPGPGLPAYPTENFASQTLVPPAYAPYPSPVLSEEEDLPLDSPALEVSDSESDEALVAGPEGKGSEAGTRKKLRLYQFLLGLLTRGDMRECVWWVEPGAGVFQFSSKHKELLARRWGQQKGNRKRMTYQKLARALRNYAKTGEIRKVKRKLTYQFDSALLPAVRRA
ELF1, sequence (P32519 whole entry): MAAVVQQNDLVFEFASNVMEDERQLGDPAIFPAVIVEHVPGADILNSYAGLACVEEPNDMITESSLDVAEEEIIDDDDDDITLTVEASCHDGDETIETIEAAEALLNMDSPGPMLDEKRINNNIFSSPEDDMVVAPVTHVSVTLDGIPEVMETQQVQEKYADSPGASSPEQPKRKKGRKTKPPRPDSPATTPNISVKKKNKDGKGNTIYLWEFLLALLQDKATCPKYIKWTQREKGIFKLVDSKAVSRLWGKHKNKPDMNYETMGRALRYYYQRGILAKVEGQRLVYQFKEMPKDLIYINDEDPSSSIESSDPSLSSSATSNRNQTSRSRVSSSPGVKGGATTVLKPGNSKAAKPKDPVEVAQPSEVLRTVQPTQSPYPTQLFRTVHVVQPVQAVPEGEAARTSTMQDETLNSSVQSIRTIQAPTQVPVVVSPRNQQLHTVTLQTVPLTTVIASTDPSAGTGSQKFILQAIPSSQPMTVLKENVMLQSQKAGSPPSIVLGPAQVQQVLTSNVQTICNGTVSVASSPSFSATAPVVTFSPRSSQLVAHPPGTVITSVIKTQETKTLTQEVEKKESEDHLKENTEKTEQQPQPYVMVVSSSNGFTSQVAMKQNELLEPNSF

Take TCGAGG: the binding signal in [1] is 1.04 fold enrichment (6-mer frequency, TF over GST control).
As to CGCAAA, the binding signal in [2] was 1.01 fold enrichment (6-mer frequency, TF over GST control); in [3], 1.04 fold enrichment (6-mer frequency, TF over GST control); in experiment [4], 1 fold enrichment (6-mer frequency, TF over GST control); in experiment [5], 1.03 fold enrichment (6-mer frequency, TF over GST control); in [6], 1.05 fold enrichment (6-mer frequency, TF over GST control); in experiment [7] it was 1.02 fold enrichment (6-mer frequency, TF over GST control). In addition, the binding signal was 1.08 fold enrichment (6-mer frequency, TF over GST control) in experiment [8]; 1.01 fold enrichment (6-mer frequency, TF over GST control) in experiment [1]; 1.02 fold enrichment (6-mer frequency, TF over GST control) in experiment [9]; 1.03 fold enrichment (6-mer frequency, TF over GST control) in experiment [10]; 1.07 fold enrichment (6-mer frequency, TF over GST control) in experiment [11]; 1.13 fold enrichment (6-mer frequency, TF over GST control) in experiment [12]. Also, the binding signal in [13] was 1.11 fold enrichment (6-mer frequency, TF over GST control); in experiment [14], 1.1 fold enrichment (6-mer frequency, TF over GST control); in experiment [15], 1.06 fold enrichment (6-mer frequency, TF over GST control).

The values above are taken from paper PMC7862700, “An all-to-all approach to the identification of sequence-specific readers for epigenetic DNA modifications on cytosine”.
